The list is not random: actives were taken first. Their share in the collection is about 5.5%.
Sfp inh: Sfp phosphopantetheinyl transferase inhibition | Q9F4F7 | Biochemical Sfp PPTase activity, qHTS | Potency, µM, for the others: largest response in the series, negative = inhibition, most hits filed as inhibitors | actives 3.5% (n = 310,000);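 also: the enzyme is Sfp with the accession as filed and its product quenches rhodamine fluorescence; potency is read from the fitted curve at half-maximal effect; 0% = enzyme reaction without inhibitor and -100% = no enzyme wells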
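With Hepes-Na pH 7.6 buffer containing 10 mM MgCl2, Sfp (15 nM) modified BHQ-2-YbbR (12.5 uM) using rhodamine-CoA (5 uM). Two reads 30 minutes apart at 525/598 nm yielded each well's rate.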
Coupling enz: counter-screen for Giardia aldolase inhibitors: coupling enzyme system | coupling enzyme system counterscreen, AmpLite Red fluorescence | activity change, negative = inhibition, % at 58.2 µM, hits read low | actives 0.67% (n = 290,000); in the data active = activity change below about -30%
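Counterscreen of the coupled detection system alone, without aldolase: glyceraldehyde-3-phosphate coupling enzymes plus AmpLite Red readout. Compounds at 57.5 uM final, 10 min RT preincubation, 20 min RT reaction, fluorescence 525/598 nm.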
Giardia killer: kills Giardia lamblia; activity change, % at 7.66 µM, hits read low; actives 0.15% (n = 340,000); AID 540267; Giardia lamblia trophozoite viability; in the data active = activity change below about -80%; inconclusive = between about -30% and that limit;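 also: parasites exposed to compound for two days anaerobically before the ATP read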
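Trophozoites 100 cells/well + cpd; 48 hrs, 37 deg C, anaerobic. ATPLite 1-Step added, 15-30 min RT, luminescence read (ATP-based viability).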
ELG1 DNA repair: blocks ELG1-dependent DNA repair in HEK293T cells; HEK293T ELG1-luciferase reporter, luminescence, 16 h; DNA damage induced by 5-fluorouridine; Potency, µM (titrated, usually from 46.1 µM), inactives show at the top dose activity change, negative = inhibition, actives largely listed as inhibitors; actives 2.3% (n = 330,000); also: potency is read from the fitted curve at half-maximal effect; nearly all actives have a fitted effect of over 55% in size
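HEK293T cells expressing luciferase-tagged ELG1 (2,000/well) received 5-Fluorouridine plus compound or DMSO for 16 hr at 37 °C. Luciferase was read by ONE-Glo luminescence after 30 min at room temperature.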
Numbers without * were called inactive; ! = repeats disagree. Unless noted, calls follow the shape of the dose curve; as a rule, active = well fitted curve in the direction sought with a large enough effect; inconclusive = small, poorly fitted or top-dose-only effect, or another doubt; inactive = no such curve, though single readings can be large; an effect the other way counts as inactive or inconclusive. Unless noted, % is scaled to controls: 0 for no effect and ±100 for the full control effect.

Fc1ccc(NC(=S)Nc2cccc3cnccc23)cc1 was read as Sfp inh 2.8µM*, Coupling enz -51*, Giardia killer 7 and ELG1 DNA repair -25%.
`COc1cccc(-c2nnc(NC(=O)c3ccc(S(=O)(=O)N4CC(C)OC(C)C4)cc3)o2)c1` (stereo not given) gave Sfp inh -22%, Coupling enz 8, Giardia killer 0 and ELG1 DNA repair 2.6µM*.
CN(C(=S)NC(=O)CCCOc1ccc(Cl)cc1Cl)c1ccccc1 was read as Sfp inh 50µM*, Coupling enz 11, Giardia killer 9 and ELG1 DNA repair 8%.
`O=C(N[C@H]1C/C=C\C[C@H](CC(=O)N(CCO)Cc2ccccc2)C(=O)N[C@H](Cc2c[nH]c3ccccc23)COC1=O)OCC1c2ccccc2-c2ccccc21` gave Giardia killer 7 and ELG1 DNA repair inconclusive.
`CCOC(=O)c1cc(C)[nH]c(=S)c1C#N` gave Sfp inh 40µM*, Coupling enz -4, Giardia killer 3 and ELG1 DNA repair 1%.
`O=C1C2C(c3ccccc3)CC=CC2C(c2ccc3ccccc3c2)N1Cc1ccccc1` (stereo not given) gave Sfp inh -2%, Coupling enz 1 and Giardia killer -5.
`O=C(CCS(=O)(=O)c1ccccc1)Nc1ncc([N+](=O)[O-])s1` gave Sfp inh 9%, Coupling enz 4, Giardia killer -81* and ELG1 DNA repair 0%.
Screening CCOC(=O)c1[nH]c2ccc(OC)cc2c1NC(=O)CN1CCc2ccccc2C1 returned Sfp inh 3%, Coupling enz 1, Giardia killer 35 and ELG1 DNA repair 16µM*.
For Nc1ncnc2c1ncn2COC(CO)CO the results were Giardia killer -2.
`C=C1CCC(O)C/C1=C/C=C1\CCC[C@]2(C)[C@@H]([C@H](C)/C=C/[C@H](C)C(C)C)CC[C@@H]12` (stereo not given in full) gave Sfp inh 24%.
Screening O=C(CNC(=O)c1ccccc1)N/N=C/c1ccc([N+](=O)[O-])s1 returned Sfp inh 2%, Coupling enz 2, Giardia killer -24 and ELG1 DNA repair 6.5µM*.
Cc1ccc(Nc2cc(C)nn2-c2nc(C)cc(C)n2)cc1 was read as Sfp inh 0%, Coupling enz 0, Giardia killer 2 and ELG1 DNA repair 15µM*.
`COC(=O)c1ccc(C(C2C(=O)CC(C)(C)CC2=O)C2C(=O)CC(C)(C)CC2=O)cc1` gave Sfp inh 5%, Coupling enz 6, Giardia killer -3 and ELG1 DNA repair 10%.
COc1ccc(-n2c(COc3cccc(C)c3)nnc2SCC(=O)O)cc1 was read as Sfp inh 17%, Coupling enz 17, Giardia killer -10 and ELG1 DNA repair -3%.
`CCCCNS(=O)(=O)NC(=O)C1=C(N2CCCC2)COC1=O` gave Giardia killer 0 and ELG1 DNA repair inconclusive.
`O=C(NCc1ccc(/C=c2\sc3n(c2=O)CCN=3)o1)C(=O)Nc1ccccc1` gave Sfp inh 22µM*, Coupling enz -17 and ELG1 DNA repair 1%.
For CC(C)(C)NCc1cc2ccccc2[nH]c1=O the results were Sfp inh 13%, Coupling enz -2, Giardia killer -1 and ELG1 DNA repair 15%.
`O=C(c1ccc(N2CCCC2)c([N+](=O)[O-])c1)N1CCN(S(=O)(=O)c2ccccc2)CC1` gave Giardia killer 5 and ELG1 DNA repair inconclusive.
`CC(C)(C)c1ccc(OCCn2c(CCNC(=O)C3CCCCC3)nc3ccccc32)cc1` gave Giardia killer 4.
`CSc1nsc(/C=C/Nc2ccc(O)cc2C)c1C#N` gave Sfp inh -78%, Coupling enz -33*, Giardia killer 8 and ELG1 DNA repair inconclusive.
`COc1cc(NC(=S)N2CCN(CCO)CC2)cc(OC)c1` gave Sfp inh -3%, Coupling enz 1, Giardia killer 8 and ELG1 DNA repair -5%.
For CCc1ccc(-c2cn(C3CCCCC3)c(=S)[nH]2)cc1 the results were Sfp inh 11%, Coupling enz 0, Giardia killer 2 and ELG1 DNA repair inconclusive.
Screening COC(=O)c1sc(NC(=O)c2ccc(Cn3cc(Cl)cn3)o2)c(C#N)c1C returned Sfp inh 16µM*, Coupling enz 19, Giardia killer -21 and ELG1 DNA repair inconclusive.
Screening CCCCn1c(C)cc2c(c1=O)C1O[C@](CCCC)(Cc3cc(C#N)ccc31)O2 returned Sfp inh 2% and Coupling enz -5.
For CN(C)c1ccc(C(CN)c2c[nH]c3ccccc23)cc1 (stereo not given) the results were Sfp inh 50µM*, Coupling enz -4, Giardia killer -23 and ELG1 DNA repair 6%.
Screening O=C(Nc1nc(-c2ccccn2)cs1)C1COc2ccccc2O1 (stereo not given) returned Sfp inh 18%, Coupling enz -7, Giardia killer 1 and ELG1 DNA repair 12%.
C=CCNC(=S)NCc1ccccc1 was read as Sfp inh inconclusive, Coupling enz -5, Giardia killer 5 and ELG1 DNA repair -8%.
Screening Cc1oc(/N=C/c2ccccc2O)c(C#N)c1C returned Sfp inh -27%, Coupling enz -16, Giardia killer 6 and ELG1 DNA repair -3%.
Screening CCN(CC)S(=O)(=O)c1ccc(N2CCOCC2)c(NC(=O)Cc2ccc(Cl)cc2)c1 returned Sfp inh 12%, Coupling enz 3, Giardia killer 1 and ELG1 DNA repair inconclusive.
COc1ccc(OC)c(NC(=S)N2CCN(c3ccccn3)CC2)c1 was read as Sfp inh -9%, Coupling enz 1, Giardia killer -2 and ELG1 DNA repair 1%.
`NS(=O)(=O)c1ccc(NC(=S)NCc2ccc(Cl)cc2)cc1` gave Sfp inh 22µM*, Coupling enz 1, Giardia killer 7 and ELG1 DNA repair -3%.
For Cc1ccc(Cl)cc1N1CCN(C(=O)C2CCN(c3nnc(-n4cccc4)s3)CC2)CC1 the results were Sfp inh -5%, Coupling enz 4, Giardia killer 5 and ELG1 DNA repair 8.2µM*.
CCOC(=O)N1CCN(C(=O)c2ccc3c(c2)N(CC)CCS3)CC1 was read as Sfp inh 50µM*, Coupling enz 0, Giardia killer 9 and ELG1 DNA repair -14%.
For CC(OC(=O)c1ccc(F)cc1)C(=O)Nc1nc(-c2cccc([N+](=O)[O-])c2)cs1 (stereo not given) the results were Sfp inh 0%, Coupling enz 3, Giardia killer -1 and ELG1 DNA repair inconclusive.

Screening results (PubChem BioAssay)
